{"source": "the supplement of paper PMC9177965", "data": [{"tested_on": "HT29 sg-Ctrl (RNF43 wildtype)", "assay": "cell viability activity relative to DMSO (negative = inhibition); higher = more viable cells (less growth inhibition)", "conditions": "5 µM; 96 h", "procedure": "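Broad Repurposing Library primary screen at a single dose of 5 uM. HT29 sg-Ctrl and HT29 RNF43 G659fs CRISPR-edited isogenic cells were seeded at 2500 cells/well in 384-well plates in duplicate and treated for 96 h. Viability was read by CellTiter-Glo and reported as % activity relative to DMSO, with MG132 as the positive control (negative = growth inhibition).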", "units": {"cell viability activity": "%"}, "values": [{"smiles": "CC(C)Nc1cc(-c2c[nH]c(C(=O)N[C@H](CO)c3cccc(Cl)c3)c2)c(Cl)cn1", "cell viability activity": -78.7}, {"smiles": "OCCN1CCN(CCCN2c3ccccc3Sc3ccc(Cl)cc32)CC1", "cell viability activity": -90.5}, {"smiles": "C[C@H](Nc1cc(-c2cnn(C)c2)cc(Nc2cnccn2)n1)c1ccc(F)cc1", "cell viability activity": -43}, {"smiles": "COc1cc(N2CCC(N3CCN(C)CC3)CC2)ccc1Nc1ncc(Cl)c(Nc2ccccc2P(C)(C)=O)n1", "cell viability activity": -81}, {"smiles": "Cc1cc(I)ccc1Nc1c(C(=O)NOCC2CC2)cc(F)c(F)c1F", "cell viability activity": -71.6}, {"smiles": "CCN(CC)CCOCCOC(=O)C(CC)(CC)c1ccccc1", "cell viability activity": -61.1}, {"smiles": "Cc1ccc(C(=O)Nc2ccc(CN3CCN(C)CC3)c(C(F)(F)F)c2)cc1C#Cc1cnc2[nH]ncc2c1", "cell viability activity": -94}, {"smiles": "CCOc1ccc(Cc2nccc3cc(OCC)c(OCC)cc23)cc1OCC", "cell viability activity": -25.2}, {"smiles": "CC(C)(O)C(=O)N1CCN(c2ccc(C(F)(F)F)c(C3=C(c4c[nH]c5ccccc45)C(=O)NC3=O)c2)CC1", "cell viability activity": -32.7}, {"smiles": "CN1CCN(CCCN2c3ccccc3Sc3ccc(C(F)(F)F)cc32)CC1", "cell viability activity": -18.8}, {"smiles": "COc1cc2ncnc(Sc3nnc(C)s3)c2cc1OC", "cell viability activity": 14.6}, {"smiles": "Nc1nc2[nH]cnc2c(=S)[nH]1", "cell viability activity": -73.9}, {"smiles": "CNCCCOc1cc(F)c(-c2c(Cl)nc3ncnn3c2N[C@@H](C)C(F)(F)F)c(F)c1", "cell viability activity": -62.1}, {"smiles": "CN(C)c1ccc(C(=O)NCCCCCCC(=O)NO)cc1", "cell viability activity": -82}, {"smiles": "Cn1ccc2cc(NC(=O)Nc3cccnc3)ccc21", "cell viability activity": -52}, {"smiles": "CCn1c(=O)c(-c2cc[nH]n2)cc2c(C)nc(N)nc21", "cell viability activity": -42.2}, {"smiles": "Cn1cc(-c2ccc(S(=O)(=O)n3ccc(/C=C/C(=O)Nc4ccccc4N)c3)cc2)cn1", "cell viability activity": -63.3}, {"smiles": "OC[C@H]1O[C@@H](Oc2cc(O)cc(/C=C/c3ccc(O)cc3)c2)[C@H](O)[C@@H](O)[C@@H]1O", "cell viability activity": -36}, {"smiles": "O=C(/C=C/c1ccc2ccccc2n1)c1ccncc1", "cell viability activity": -54}, {"smiles": "Oc1c(Cl)cc(Cl)c(Cl)c1Cc1c(O)c(Cl)cc(Cl)c1Cl", "cell viability activity": -40.9}, {"smiles": "Cc1ccc(C(=O)Nc2ccc(CN3CCN(C)CC3)c(C(F)(F)F)c2)cc1C#Cc1cnc2cccnn12", "cell viability activity": -78.4}, {"smiles": "COc1cccc(Nc2ncnn3ccc(CN4CC[C@@H](N)[C@H](O)C4)c23)c1", "cell viability activity": -31.4}, {"smiles": "C1CCC(C(CC2CCCCN2)C2CCCCC2)CC1", "note": "(centres undefined)", "cell viability activity": -89}, {"smiles": "CNC(=O)c1ccccc1Nc1cc(Nc2ccc(N3CCOCC3)cc2OC)ncc1C(F)(F)F", "cell viability activity": -60}]}]}
